The source of these data is ChEMBL document CHEMBL4888484, “Replenishing the malaria drug discovery pipeline: Screening and hit evaluation of the MMV Hit Generation Library 1 (HGL1) against asexual blood stage Plasmodium falciparum ,using a nano luciferase reporter read-out” (2022).

SMILES strings stand for the structures. The campaign covered roughly 4,800 compounds. About 410 (8.5%) showed an effect of 50% or more. This excerpt belongs to a sample that is enriched for strong results.

The subject of this experiment is Plasmodium falciparum. The experiment in a line: Confirmatory screen in NF54 pLDH assay, in single point, at 2uM, 72h. Type of experiment: functional, Erythrocyte. As to conditions: timepoint 72 hour.
For `CC(C)c1ccc(S(=O)(=O)Nc2ccc3nc(NC(=O)c4ccccc4)sc3c2)cc1`, the “% Inhibition” value is given as 6%.

With `COc1ccc(-c2c(-c3cccc(OC)c3)[nH]c3c2c(=O)[nH]c(=O)n3C)cc1`, the “% Inhibition” value was 97%. In the case of `Cc1nc(NC(=O)c2ccn(COc3ccc(F)c(Cl)c3)n2)sc1C`, the “% Inhibition” value is -8%. As for `CC[C@H](C)NC(=O)c1cn(-c2cccc(C)n2)cn1`, the figure is 13%; as for `Cc1cccc([C@@H](NC(=O)Nc2ncco2)C(F)(F)F)c1`, -15%; as for `O=C1CCC[C@H](O)N1Cc1ccc(F)cc1`, 8%. Take `Cc1cc(C)nc(-n2nc(-c3ccc(Cl)cc3)c3c2NC(=O)C[C@@H]3c2ccc3c(c2)OCO3)n1`: the “% Inhibition” value is 2%. As for `CCN1C(=O)Cc2cc(NS(=O)(=O)Cc3ccccc3)ccc21`, the figure is 12%; as for `Cc1cc(-c2ccccc2)c(C#N)c(=O)n1C(=O)c1ccc(C#N)cc1`, 11%; as for `O=C(Cn1nc(C2CC2)nc1C1CC1)N1CCOCC1`, 11%. As for `Cc1cnn(CC(=O)N2CCC[C@@H]2CCc2ncc(C)n2CC2CC2)c1`, the figure is -20%; as for `CC(C1Cc2ccccc2O1)N(C)C(=O)c1n[nH]c2c1CCC2` (stereo not drawn), -6%; as for `CCN(CC)C(=O)c1cc(C)n(-c2ccc3c(c2)OCCO3)c1C`, -3%.

Turning to `Cc1ccc(NC(=O)COC(=O)c2nccc3ccccc23)cc1`, the “% Inhibition” value came to 11%. The figure for `Cc1c(F)cccc1NC(=O)N1CCN(C2=CC3=N[C@@H](C)CN3C=N2)CC1` is 54%; for `Cc1noc(C)c1NC(=O)CCS(=O)(=O)c1ccc2ccccc2c1` it is 4%. The figure for `CC(=O)NCCNC(=O)Nc1ccccc1N(C)C1CCCC1` is -5%; for `NC(=NCCOc1ccc(Br)cc1)N1CCOCC1` it is 8%.

Turning to `CCc1ccc(CN2C(=O)c3c(C(=O)OC)ncn3C[C@@]2(C)C(=O)NC2CCCCCC2)cc1`, the “% Inhibition” value is given as 14%. As for `C[C@H](O)CNCc1ccc(Cl)cc1Cl`, the “% Inhibition” value is 1%. As for `Cc1cc(NCCc2nccn2C)ncn1`, the figure is -4%; as for `CC1COCCC1NCc1ncn(Cc2cccc(F)c2)n1` (stereo not drawn), -4%.

On to `O=C1CN(S(=O)(=O)c2ccc(C(F)(F)F)cc2)C2(CCCCC2)CN1CC1CC1`, for which the “% Inhibition” value was determined as -14%. As for `CCCOc1cc(=O)c(C(=O)N2CCCC2)nn1-c1ccc(C)cc1`, the “% Inhibition” value turned out to be 0%. As for `CS(=O)(=O)CC1(CC(=O)N[C@H](c2ccccc2)C2CCC2)CC1`, the “% Inhibition” value was 11%.

In the case of `Cc1c2c(C(F)(F)F)cc(=O)n(CCC(=O)Nc3ncc(Cl)cc3Cl)c2nn1C`, the “% Inhibition” value is -7%.

In the case of `CCC(=O)OCCN1CCN(CCN(C(=O)CC)c2ccc(C3CCCC3)cc2)CC1`, the “% Inhibition” value is reported as 3%. With `O=C(Cc1c[nH]c2ccccc12)NC1(C(=O)NC2CCCC2)CCCCC1`, the “% Inhibition” value is listed as 8%. The figure for `CCOc1ccc2sc(NC(=O)Cn3cnc4nc(N5CCCCC5)sc4c3=O)nc2c1` is -1%. Take `O=C(NC[C@H]1CCS(=O)(=O)C1)c1ccc2[nH]c3c(c2c1)CCCC3`: the “% Inhibition” value is recorded as -6%. As for `C#CCn1ccc(O)c(Cc2ccccc2)c1=O`, the figure is 14%; as for `COc1ccccc1CC(=O)N(c1nc(C)cs1)C1CC1`, -8%; as for `CN(C(=O)C1CC=CC1)c1ccc(NC(=O)C2CC=CC2)cc1Cl`, -13%. Take `O=C(CN1C(=O)COc2cc(Br)ccc21)Nc1cccc2ccccc12`: the “% Inhibition” value is listed as 9%. As for `CC(C)(C)OC(=O)N1CC(NC(=O)C2CC2c2ccccc2C(F)(F)F)C1` (stereo not drawn), the figure is -16%; as for `CCc1cc(C(=O)N2CCC[C@H](C)C2)c2c(C3CC3)nn(-c3ccccc3)c2n1`, 4%; as for `Cc1cc(C(=O)Nc2cc(C)nn2C)nc(N(C)C)n1`, 8%.

Regarding `CC(C)(C)C(=O)NCCNC(=O)c1ccccn1`, the “% Inhibition” value was determined as 13%.

As to `Oc1cc(CC[C@H]2CCCCN2)cc(-c2cnc3ccccc3n2)c1`, the “% Inhibition” value is on record as 80%. The figure for `Cc1nn(C(C)(C)C)c2nc(C3CC3)cc(C(=O)N(C)c3ccccc3)c12` is 87%; for `CC(C)N(CCS(C)(=O)=O)C(=O)NCc1ccco1` it is 10%. The figure for `Clc1ccc(-c2noc(C3CNC3)n2)cc1` is 15%; for `Nc1ncc(C(=O)N2CCC3(CCCCCC3)C2)s1` it is 98%. The figure for `O=C(Cn1cnc2ccc(Cl)cc2c1=O)NCc1ccc2c(c1)OCO2` is -5%.

As to `CCc1ccc(C(=O)Nc2cnc(-n3ccnc3)nc2)cc1`, the “% Inhibition” value was 29%. As for `CC(C)c1ccc(N2C(=O)[C@H](CC(=O)N3CCN(C)CC3)N=C2O)cc1`, the figure is 9%. The figure for `Fc1ccc(COc2cccc(CNCCN3CCOCC3)c2)cc1` is -3%. Regarding `COc1ccccc1N1CCN(Cc2nc3ccccc3c(=O)n2-c2ccc(F)cc2)CC1`, the “% Inhibition” value was 12%.

`Nc1nc(-c2ccccc2)c2cc3c(nn12)C[C@H](c1ccc(F)cc1)CC3=O`: the “% Inhibition” value is -6%. Regarding `CC(NCC(O)Cn1c(-c2ccccc2)c(-c2ccccc2)c2ccc3ccccc3c21)c1ccccc1` (stereo not drawn), the “% Inhibition” value came to 86%. As for `Cc1nc(N2CCC(c3nc(-c4ccccc4)no3)CC2)c2c(C)noc2n1`, the figure is 9%; as for `O=C(N[C@@H](N1CCCCCC1)C(Cl)(Cl)Cl)c1cccc(Cl)c1`, -20%; as for `CC(C)N1CCN(C(=O)CN2N=C(c3nc(-c4ccccc4)no3)CCC2=O)CC1`, 2%. Turning to `CN(Cc1ccc(F)cn1)c1ccn(C)n1`, the “% Inhibition” value is recorded as 8%. The figure for `c1ccc(CC2CCN(c3[nH]cnc4ncnc3-4)CC2)cc1` is 11%; for `Cc1cc(C)nc(NCCC[C@H]2CCCCO2)n1` it is -15%; for `COC1CCCC1NC(=O)Nc1ncc(Br)cc1C` (stereo not drawn) it is 79%. As for `COc1ccc(OCC(=O)Nc2ccc(N3CCn4c(nc5cc(Cl)ccc54)C3)cc2OC)cc1`, the figure is -5%; as for `Cn1n[n+](CC(=O)Nc2ccccc2Cl)c2ccccc21`, 3%; as for `Cc1cc(OC[C@@H](O)CNC(C)(C)CC(C)(C)C)cc(C)c1Cl`, 57%. The figure for `CCOc1ccc(CNC(=O)c2sccc2NC(=O)c2cnccn2)cc1` is -15%.

As to `Cc1ccc(Cn2c(=O)c(C(=O)NCc3ccc4c(c3)OCO4)nn(-c3ccc(C(C)C)cc3)c2=O)cc1`, the “% Inhibition” value was 52%. `CCN1CCN(c2cccc(NC(=O)c3cc(F)cc4c(=O)c5cc(F)ccc5[nH]c34)c2)CC1`: the “% Inhibition” value turned out to be 96%. The figure for `CCC(CC)C(=O)Nc1cccc(O)c1` is 7%. The figure for `CCOc1ccc(CN2CC[C@H](Nc3ncccn3)[C@@H](O)C2)cc1Cl` is -18%. With `Cc1cccc(OC(=O)O[C@H]2c3nccnc3C(=O)N2c2ccc(Cl)cn2)c1`, the “% Inhibition” value was found to be 16%.

In the case of `Cc1ccc(-c2cc(O)cc(CC[C@H]3CCCCN3)c2)c(C)n1`, the “% Inhibition” value is 66%. Regarding `CCOc1cc(Cl)c(Cl)c(C#N)c1OC(C)=O`, the “% Inhibition” value was 6%. The figure for `COc1ccc(CCN[C@@H]2c3ccccc3C(=O)N2C2CCCCC2)cc1OC` is 10%; for `O=C(COc1ccc(Cl)cc1)N[C@H](CO)CC1CCCC1` it is 4%; for `CCn1c(=O)c(N2CCC[C@H](C(=O)NCc3cccc(C)c3)C2)nc2ccccc21` it is 14%.

On to `Cc1nn(C)c(NC(=O)c2ccc(C(C)(C)C)cc2)c1C1=CCCCC1`, for which the “% Inhibition” value was found to be -5%.

As to `N#Cc1cccc(CNCC2(N3CCOCC3)CCCCC2)c1`, the “% Inhibition” value was found to be -4%. As for `Cn1cc(C(=O)c2nc(-c3ccccc3Cl)no2)cn1`, the figure is -5%; as for `CNCC(=O)Nc1ccccc1C(F)(F)F`, -9%. As for `CC(=O)N1CCN(c2nc3c(s2)C[C@@H](C(=O)NCc2ccccc2F)CC3)CC1`, the “% Inhibition” value is reported as -22%. The figure for `CCc1nnc2c(S(=O)(=O)Nc3cc(F)cc(F)c3)cccn12` is 9%. For the molecule `Nc1c(-c2nc3ccccc3[nH]2)c2nc3ccccc3nc2n1Cc1ccccc1F`, the “% Inhibition” value is reported as 62%. As for `Cc1cc(C)cc(NC(=O)Cc2nnc3ccc(C(=O)Nc4ccccc4)cn23)c1`, the figure is 8%; as for `O=S(=O)(c1c(Cl)cccc1Cl)N1CCC[C@@H]1CN1CCCC1`, 8%; as for `COc1cc(C)sc1C(=O)NCc1csc(=O)[nH]1`, -7%.

Turning to `COc1ccc(-c2cc3c(N4CCN(Cc5ccc6c(c5)OCO6)CC4)nccn3n2)cc1OC`, the “% Inhibition” value is -2%. Take `CCC(CC)C(=O)c1c[nH]c(C(N)=O)c1`: the “% Inhibition” value was -17%. The figure for `NC(=O)c1ccc(C(F)(F)F)n(CC(=O)N(Cc2ccc(F)cc2)C2CCCCC2)c1=O` is -6%. As for `Cc1c[nH]c(=O)n1-c1ccc(C(=O)NCCc2cc(F)cc(F)c2)cc1`, the figure is 10%. With `O=C(Nc1ccc(N2CCOCC2)c(F)c1)OCc1ccccc1`, the “% Inhibition” value is 2%. On to `Cc1ccccc1CN(Cc1ccccn1)Cc1ccnn1C`, for which the “% Inhibition” value is recorded as -5%.

Consider `O=C(C[C@H]1CCN(S(=O)(=O)c2ccc(F)cc2F)C1)NCc1ccccc1`, for which the “% Inhibition” value is 10%.

On to `Cc1[nH]c2nc3ccccc3n2c(=O)c1Cc1ccccc1Cl`, for which the “% Inhibition” value worked out at -15%.

For the molecule `O=C(Nc1ccsc1C(=O)NCc1cc(F)cc(F)c1)c1cnccn1`, the “% Inhibition” value was 13%.

Take `c1ccc(C2=NN(c3ccc(-c4cc(-c5ccccc5)[n+](-c5ccccc5)c(-c5ccccc5)c4)cc3)[C@H](c3ccccc3)C2)cc1`: the “% Inhibition” value was found to be 97%. The figure for `Cc1ccc(C(=O)C[n+]2cc(-c3ccc(Br)cc3)n(C)c2N)cc1` is -16%; for `COc1ccc(CCc2nnc3n2CCOC3)cc1` it is -1%. The figure for `CN(C)CCCNCc1ccc(Cl)cc1Cl` is -7%; for `COc1cc(C)c2[nH]c3c(c(=O)c2c1)CN(CC(=O)Nc1ccc(F)c(C)c1)CC3` it is 17%. For `Cc1cc2n(n1)C(C(F)(F)F)CCN2C(=O)C(C)N1C(=O)C2CCCCC2C1=O` (stereo not drawn), the “% Inhibition” value is reported as 4%. With `NC(=O)C(NC(=O)c1cccc(Cl)c1)C(N)=O`, the “% Inhibition” value amounted to 85%. As for `C[C@H]1CCCN(c2nc(-c3ccccn3)nc3ccccc23)C1`, the figure is 98%. Consider `O=C1C[C@H](c2nc3cc(Cl)ccc3o2)CN1c1ccc(F)cc1`, for which the “% Inhibition” value amounted to -13%. In the case of `O=C1C[C@@H](c2cccc(Br)c2)c2c(O)nc(N3CCOCC3)nc2N1`, the “% Inhibition” value worked out at -7%. Take `Clc1cccc(N2CCN(Cc3nc(-c4ccco4)no3)CC2)c1`: the “% Inhibition” value is -1%.

In the case of `Cn1nc(C2CC2)c2c(C(F)F)cc(-c3ccc4c(c3)OCO4)nc21`, the “% Inhibition” value is reported as 2%. `CC1CC(Nc2ncnc3cc(Br)ccc23)CCN1C` (stereo not drawn): the “% Inhibition” value came to 95%.
